Test results as given in article PMC5540273 (PLoS ONE, 2017).

System: T1, CDK11
T1 construct: gene CDK19
Conditions: concentration: 1 μM, replicates: in singlicate; n = 1
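Also: KINOMEscan kinase panel screen.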

In order of falling “%Inh” value:
1. Cc1cc(-c2ccc3c(c2)CC[C@@H](N[C@@H](C)c2ccccc2)C3)cnc1N.Cl [GW412617]  40%
2. CCn1c(-c2cccnc2O)nc2cnccc21 [SB-736715]  21%
3. O=C(O)COc1ncnc2cc(-c3ccc4[nH]ncc4c3)sc12  21%
4. COc1ccccc1-c1ccc2c(NC(=O)C3CC3)n[nH]c2n1 [SB-711239]  19%
5. CN(C)CCN(C)C(=O)c1cc(-c2ccncc2)c(-c2ccc(Cl)c(O)c2)o1.Cl.Cl [SB-710397]  15%
6. Cc1ccc(NC(=O)Nc2cccc(Cl)c2)cc1-c1ccc(C(=O)Nc2ccncc2)cc1 [GSK1398468]  14%
7. Cc1cccc(-c2nc(C)cc(Nc3ccncc3)n2)n1 [GSK257997]  12%
8. CC(C)(C)c1ccc(C(=O)Nc2cn3cc(-c4cccnc4)ccc3n2)cc1  9%
9. Cc1cccc(-c2nc(Nc3cccc(C(N)=O)c3)c3ccccc3n2)n1 [GW876019]  8%
10. Cc1cccc(-c2cc(Nc3ccncc3)c3ccccc3n2)n1 [GSK223675]  7%
11. Cc1csc(-c2nc(Nc3ccncc3)c3ccccc3n2)n1 [GW869640]  7%
12. O=C(Nc1n[nH]c2cc(-c3cccc(F)c3F)ccc12)C1CC1 [SB-733894]  5%
13. Cc1nnc(-c2ccc3occ(-c4ccc(S(C)=O)cc4)c3c2)[nH]1 (stereo not drawn)  0%
14. Cn1ccc2ncnc(Oc3cccc(C(=O)Nc4ccccc4)c3)c21  0%
15. O=C(Nc1n[nH]c2nc(-c3nccs3)c(Br)cc12)C1CC1 [SB-742251]  0%
16. COc1cc2ncnc(Nc3ccc4nc(-c5ccccc5)[nH]c4c3)c2cc1OC.Cl [GW282450]  0%
17. CN1C(=O)C(Nc2ccc(Cl)c(C(=O)O)c2)=C(c2ccc(Cl)cc2)C1=O [SB-404290]  0%
18. Cc1cccc(-c2nc(Nc3ccncc3)c3ccccc3n2)n1 [GW855857]  0%
19. CS(=O)(=O)c1ccc(-c2nc3n(c2-c2ccncc2)CCC3)cc1 [SKF-105942]  0%
20. Cc1c(Cn2ccn3c(=O)cc(N4CCOCC4)nc23)cccc1C(F)(F)F [GSK2289044]  0%

System: CDK2
Conditions: concentration: 1 μM, replicates: in singlicate; n = 1

In order of falling “%Inh” value:
1. O=C(Nc1n[nH]c2nc(-c3nccs3)c(Br)cc12)C1CC1 [SB-742251]  81%
2. Cc1ccc(NC(=O)Nc2cccc(Cl)c2)cc1-c1ccc(C(=O)Nc2ccncc2)cc1 [GSK1398468]  33%
3. O=C(Nc1n[nH]c2cc(-c3cccc(F)c3F)ccc12)C1CC1 [SB-733894]  22%
4. CN1C(=O)C(Nc2ccc(Cl)c(C(=O)O)c2)=C(c2ccc(Cl)cc2)C1=O [SB-404290]  13%
5. Cc1cc(-c2ccc3c(c2)CC[C@@H](N[C@@H](C)c2ccccc2)C3)cnc1N.Cl [GW412617]  12%
6. Cc1csc(-c2nc(Nc3ccncc3)c3ccccc3n2)n1 [GW869640]  7%
7. Cn1ccc2ncnc(Oc3ccc(Nc4nc5ccccc5[nH]4)cc3)c21  6%
8. Cn1ccc2ncnc(Oc3cccc(C(=O)Nc4ccccc4)c3)c21  6%
9. CC(C)(C)c1ccc(C(=O)Nc2cn3cc(-c4cccnc4)ccc3n2)cc1  3%
10. COC(=O)c1c(-c2ccccc2)c2cc(OC)ccc2c(=O)n1Cc1ccccc1  2%
11. Cc1nnc(-c2ccc3occ(-c4ccc(S(C)=O)cc4)c3c2)[nH]1 (stereo not drawn)  2%
12. Nc1nc(-c2nccs2)c(-c2ccnc3ccccc23)s1 [GW693542]  0%
13. CC1=C(C(=O)Nc2cc3cn[nH]c3cc2F)C(c2ccc(C(F)(F)F)cc2)CC(=O)N1 (stereo not drawn) [GSK429286]  0%
14. Cc1cccc(-c2nc(Nc3ccc4[nH]ncc4c3)c3ccccc3n2)n1 [GW857175]  0%
15. Cc1cc(NCC(c2ccccc2)c2ccccc2)nc(NCc2ccc(C(F)(F)F)cc2)n1 [GW497681]  0%
16. COc1cc(Nc2nccc(N3CCC(NC(=O)Nc4cc(C)ccc4C)C3)n2)cc(OC)c1OC (stereo not drawn) [GSK1379762]  0%
17. O=C(Nc1ccccc1)Nc1cccc(Oc2ccc3nccn3n2)c1  0%
18. Cl.O=C(Nc1cccc(-c2nn3ncccc3c2-c2ccnc(Nc3cccnc3)n2)c1)c1c(F)cccc1F [GSK312879]  0%
19. CCn1c(-c2ccccn2)nc2cnccc21 [SB-736398]  0%
20. CC(C)(C)c1ccc(C(=O)Nc2cn3cc(Cl)ccc3n2)cc1  0%
21. Cl.NC(=O)c1cccc(Nc2nccc(Nc3ccc(Oc4cccc(Cl)c4)c(Cl)c3)n2)c1 [GW659008]  0%
22. Cc1ccccc1-n1cnc2c(N)ncnc21 [SKF-97510]  0%
23. COc1ccc2nc(-c3cccc(C)n3)nc(Nc3ccncc3)c2c1 [GSK204919]  0%
24. Cc1cccc(-c2cc(Nc3ccncc3)c3ccccc3n2)n1 [GSK223675]  0%
25. CN(C)CCN(C)C(=O)c1cc(-c2ccncc2)c(-c2ccc(Cl)c(O)c2)o1.Cl.Cl [SB-710397]  0%
26. Cc1cccc(-c2nc(C)cc(Nc3ccncc3)n2)n1 [GSK257997]  0%
27. Cc1cccc(-c2nc(Nc3cccc(C(N)=O)c3)c3ccccc3n2)n1 [GW876019]  0%
28. COc1cc2ncnc(Nc3ccc4nc(-c5ccccc5)[nH]c4c3)c2cc1OC.Cl [GW282450]  0%
29. Cc1cccc(-c2nc(Nc3ccncc3)c3ccccc3n2)n1 [GW855857]  0%
30. CCn1c(-c2cccnc2O)nc2cnccc21 [SB-736715]  0%
31. COc1ccccc1-c1ccc2c(NC(=O)C3CC3)n[nH]c2n1 [SB-711239]  0%
32. CS(=O)(=O)c1ccc(-c2nc3n(c2-c2ccncc2)CCC3)cc1 [SKF-105942]  0%
33. Cc1c(Cn2ccn3c(=O)cc(N4CCOCC4)nc23)cccc1C(F)(F)F [GSK2289044]  0%
34. O=C(O)COc1ncnc2cc(-c3ccc4[nH]ncc4c3)sc12  0%
